Data taken from PubChem BioAssay AID2417 (National Center for Advancing Translational Sciences (NCATS), 2010).
Out of some 140,000 compounds screened, about 4,300 (3.1%) were called active. About 21% were inconclusive and are not listed.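 How the source made its calls: active means readout at or below -70, meaning at least 70% loss of cells showing the perinucleolar compartment, a nuclear body marking cancer cells; inconclusive means readout between -30 and a set limit; inactive means the rest.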 Only a selection was taken, and actives are over-represented in it overall.

Assay: High Content Assay for Compounds that inhibit the Assembly of the Perinucleolar Compartment;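 further: plate controls were DMSO wells for no effect and camptothecin positive control wells for full effect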
Details: PC3M PTB-GFP, PNC prevalence imaging, 16 h; at 10 µM; hits give low values
Source text: High Content Assay for Compounds that inhibit the Assembly of the Perinucleolar Compartment NIH Chemical Genomics Center [NCGC] NIH Molecular Libraries Probe Centers Network [MLPCN] MLPCN Grant: MH082371-01A2 Assay Submitter (PI): Sui Huang, Northwestern University, Feinberg School of Medicine, Cell and Molecular Biology, Chicago, Illinois. The perinucleolar compartment (PNC) is a non-membrane-bound nuclear subdomain that is associated with but structurally distinct from the nucleolus. The PNC is a heritable trait, in which the number of PNCs per cell in daughter cells often mimics that of their mother cells. The PNC is heterogeneous in shape, is stable through interphase, disassembles during mitosis, and reassembles in early G1. The PNC is concentrated with newly synthesized RNA polymerase III (pol III) RNAs (MRP RNA, RNAse P H1 RNA, hY RNAs[hY1, 2, 5], Alu RNA, and SRP [7SL] RNA) and RNA binding proteins (nucleolin, PTB, CUG-BP, KSRP, Raver1, Raver2, and Rod). […] Extensive in vitro studies have shown that the PNC is unique to tumor cells and preferentially forms in tumor cells derived from solid tissues. Examination of cancer cell lines from various origins and malignant capacities has shown that PNC prevalence correlates with the malignancy of tumors and has the potential to be developed as a pan-cancer prognostic marker. […] Although the PNC is associated with a DNA locus and a handful of components have been identified, much remains to be investigated regarding the structure and function of the PNC and its mechanistic link to cancer. We have previously shown that PNC prevalence reduction is a valid strategy to identify compounds that can be used to study the structure and function of the PNC. It is necessary, however, to create a screening platform that is able to test a large number of compounds in an automated fashion. Here we report the development and robustness of an automated whole-cell phenotypic image-based screening assay that is capable of identifying such compounds.
PNC High Content Imaging Assay Procedure: 1. Cells at a density of 75-90% confluency in T175 flasks were harvested using 7 ml TrypLE Express cell dissociation reagent. After dissociation (5 minutes room temperature incubation) 10 ml of complete media was added to the TrypLE/cell suspension. The liquid was transferred to a 50 ml Conical tube and cells were pelleted at 1000 RPM for 5 min. Supernatant was removed and cells were resuspended to a final density of 150-200 cells/ul in complete media. 2. Cells were plated in 5 ul volume (750-1000 cells/well) into 1536 well Black uclear Aurora Low Base plates and allowed to recover and adhere at 37 C in a humidified 5% CO2 incubator for 4 hours. 3. After 4 hour incubation, compound libraries (23 nl of […] in columns 5-48) were transferred to the plates in duplicate using a 1536 well pintool. Camptothecin positive control (59 uM final) was added to column 2 and 1:3 dilutions of camptothecin was added to column 3. DMSO negative controls were present in columns 1 and 4. 4. After a 16 hour incubation in the 37 C incubator, cells were fixed by the addition of 4 ul of 6% EM grade paraformaldehyde (containing 0.1% triton X 100) directly to the cells. The plates were incubated at room temperature for 20 minutes. The liquid was removed using a 32 channel Kalypsys aspirator and the fixed cells were washed twice with 5 ul PBS followed by a final addition of 5 ul PBS containing 1 ug/ml Hoechst 33342. 5. Fixed plates were sealed and sotred at 4C until imaged. 6. Plates were imaged on an InCell 1000 automated microscope using a 20 x objective, a standard FITC filter set, no camera binning, and an exposure time of ~100-150 msec/well. 7. Data analysis. PNC prevalence was determined using the Multitarget analysis module from InCell Workstation software (V3.5 ) and analysis was run on a quad core workstation using the Incell Developer Toolbox (V1.7). […]

Activity change (PNC), negative = inhibition, inactive:
O=C(Nc1ccccc1)c1ccc2c(c1)OCO2 16.1%
Cc1cc(C)nc(NC(=O)c2cccc([N+](=O)[O-])c2)c1 69%
NS(=O)(=O)c1ccc(NC(=O)COC(=O)C2(c3ccc(F)cc3)CCCC2)cc1 50%
Cc1ccc(NC(=S)NC(=O)c2ccc(-c3ccccc3)cc2)c(C)c1 6.22%
COc1cc(/C=N\NC(=O)c2nonc2N)c(OC)cc1Br 16.4%
C=CCn1c(SCc2c(C)noc2C)nc2sc3c(c2c1=O)CCC(C)C3 (stereo not drawn) -26.1%
O=C(O)Cc1ccc(NC(=O)c2cccs2)cc1 -2.77%
COc1ccc(S(=O)(=O)N2CCN(C(=O)c3cccs3)CC2)cc1OC -15.3%
CC(C)(C)NC(=O)C(=O)NCc1ccncc1 -17.6%
COC(=O)C1C(=O)NCC1c1ccc(C)cc1 (stereo not drawn) -2.49%
COc1ccccc1Nc1ncnc2c1oc1ccccc12 52.9%
Cc1cc(C)n(-c2cc(Oc3ccccc3)ncn2)n1 61.7%
Cn1nccc1CNC(=O)c1ccnn1C 23.5%
COc1ccccc1NC(=O)CCCc1c[nH]c2ccccc12 -4.48%
Cc1ccc(O)c(-c2cc(C(=O)NCc3ccccc3)[nH]n2)c1 -13.6%
Cc1cc(=O)[nH]c(SCc2cc(Cl)ccc2OC(F)F)n1 4.54%
O=[N+]([O-])c1ccc(NCCCO)c(C(F)(F)F)c1 59.3%
CCC1CCCCN1C(=S)Nc1ccc(C(C)=O)cc1 (stereo not drawn) 83.7%
COc1cc2c(cc1NC(=O)CN1CCN(S(=O)(=O)c3ccc(F)cc3)CC1)oc1ccccc12 -22.6%
Cc1ccc(S(=O)(=O)N(CC(=O)Nc2cccc([N+](=O)[O-])c2)Cc2ccc(Cl)cc2)cc1 34.5%
CC(C)(C)NC(=O)Cn1nnc(-c2ccccc2Cl)n1 25.1%
COc1ccc(/C=C/C(=O)Nc2ccc3c(c2)OCCO3)cc1OC -11.1%
CC(=O)c1c(Nc2ccccc2)sc(C(=O)c2ccccc2)c1C 73.7%
O=C(CCN1C(=O)c2ccccc2C1=O)NNC(=O)c1ccc(Cl)cc1Cl 53%
Cc1ccc(C(=O)c2c(NC(=O)c3ccccc3)sc(C)c2C)cc1 71.1%
CCCSc1nc2[nH]ncc2c(=O)[nH]1 26.1%
CCCCc1nc(NCc2ccccc2)c(C#N)c2c1CCCC2 225%
O=C(c1cccc(C(=O)N2CCc3ccccc32)n1)N1CCc2ccccc21 8.65%
CSc1ccccc1NC(=O)Cc1ccc(Br)cc1 27%
CCOc1ccccc1C1C(C(=O)OC)=CN(C)C=C1C(=O)OC 3.14%
Cc1nn(-c2ccccc2)c(-n2cccc2)c1C(=O)O 4.84%
COc1cccc(N2CCN(C3CC(=O)N(c4ccc(Cl)cc4)C3=O)CC2)c1 (stereo not drawn) -3.5%
CN(c1ccc(C(=O)NCCC2=CCCCC2)cc1)S(C)(=O)=O 32.9%
Cc1ccc(SCC(=O)Nc2ncc(C)s2)cc1 34.4%
COc1ccnc(Oc2ccccc2)n1 -12.4%
O=C(Oc1ccccc1Cl)c1ccc(N2CCOCC2)c([N+](=O)[O-])c1 20.3%
Cc1nc(NCCN)c(C#N)c2c1COC(C)(C)C2 32.5%
CC1Cc2ccccc2N1C(=O)CSc1nnc(-c2ccc(S(=O)(=O)N3CCCC3)cc2)n1C (stereo not drawn) -4.26%
COC(=O)c1ccc(NC(=O)CSc2nnc(-c3ccncc3)n2C)cc1 -12.9%
COc1ccccc1Oc1ccc(N/C=C2/CCCC2=O)cc1 39.1%
CN(C)/N=C/c1cc(Cl)cc([N+](=O)[O-])c1O 3.04%
CCCn1nc(NS(=O)(=O)c2ccccc2)c2cc3cc(C)ccc3nc21 9.97%
Cc1ccc(O)c(CNc2nc3ccccc3n2C)c1 -1.77%
Cc1ccc(C(=O)CNc2ccc(F)cc2)cc1 23.7%
CCC(CC)NC(=O)/C=C/c1cccc([N+](=O)[O-])c1 -18.8%

Activity change (PNC), negative = inhibition, active:
O=c1[nH]cnc2c1c(-c1ccccc1)cn2-c1ccc(F)cc1 -108%
O=C(Nc1nc(-c2ccc3c(c2)OCO3)cs1)c1ccncc1 -83.5%
O=C(O)c1ccc(NC(=O)c2cccs2)cc1 -100%
CCCCCOc1ccc(CSC2=NCCN2)cc1[N+](=O)[O-] -84.7%
COC(=O)C1=C(Nc2ccc(C)cc2)C=C(C)C(C(=O)OC)C1c1ccc(F)cc1 (stereo not drawn) -100%
CCOC(=O)CNC(=O)/C=C/c1c(Cl)cccc1Cl -123%
CNc1nc(Nc2ccc(C)c(Cl)c2)nc(N)c1[N+](=O)[O-] -113%
CC1Cc2nc(SCC(=O)Nc3ccccc3F)n(C)c(=O)c2S1 (stereo not drawn) -100%
COc1ccc(C(=O)COC(=O)COc2ccc(C)c(C)c2)cc1 -83.5%
Cc1ccc(NC(=O)c2sccc2C)cc1[N+](=O)[O-] -105%
Cc1ccc(S(=O)(=O)/N=C(/Nc2ccccn2)c2ccc(Cl)cc2)cc1 -85%
Cc1nc2ccccc2c(=O)n1CCCn1ccnc1 -81.9%
COc1cc(NS(=O)(=O)c2ccc(N/C=C(\C=O)c3nc4cc(Cl)ccc4o3)cc2)nc(OC)n1 -105%
